# Data as given in PubChem BioAssay (NCATS).
# Inconclusive results are not listed. Active and inactive are the calls of the source. The call rests on the fitted dose curve; in most records, active means well fitted cell-killing curve with a large enough effect; inconclusive means small, poorly fitted or top-dose-only effect; inactive means no such curve, though single readings can be large or run the other way.
# Test: Quantitative High-Throughput drug screen in 47 multiple myeloma cell lines against the NCATS MIPE library collection: JIM3_ECACC cell viability assay (AID 1918963; further: nearly all actives have a fitted effect of over 35% in size)
# Details: JIM3 myeloma viability, CellTiter-Glo ATP, 48 h; series mostly up to 45.8 µM; viability, percent of control: at the top concentration
# From the text: PI: Beverly A. Mock Ph.D.
# Laboratory of Cancer Biology and Genetics,
# Center for Cancer Research, National Cancer Institute,
# National Institute of Health, Bethesda, Maryland
# Drug resistance and disease progression are common in multiple myeloma (MM) patients, underscoring the need for new therapeutic combinations. […] We hypothesized that effective combinations would reduce MYC expression and enhance p16 activity. […] These preclinical data identify potentially useful drug combinations for evaluation in drug-resistant MM and reveal potential mechanisms of combined drug sensitivity.
# Described herein is the primary MIPE qHTS used to cherrypick compounds. Validated compounds were then further tested for potential synergistic activiy.
# [1] Peat TJ, Gaikwad SM, Dubois W, Gyabaah-Kessie N, Zhang S, Gorjifard S, Phyo Z, Andres M, Hughitt VK, Simpson RM, Miller MA, Girvin AT, Taylor A, Williams D, D'Antonio N, Zhang Y, Rajagopalan A, Flietner E, Wilson K, Zhang X, Shinn P, Klumpp-Thomas C, McKnight C, Itkin Z, Chen L, Kazandijian D, Zhang J, Michalowski AM, Simmons JK, Keats J, Thomas CJ, Mock BA. Drug combinations identified by high-throughput screening promote cell cycle transition and upregulate Smad pathways in myeloma. Cancer Lett. 2023 Aug 1;568:216284. doi: 10.1016/j.canlet.2023.216284. Epub 2023 Jun 24. PMID: 37356470; PMCID: PMC10408729.
# SEQUENCE No. (e.g., 1, 2, 3, etc.); […] (e.g., Cells, Incubation, Reagent, etc.); VALUE and DESCRIPTION.
# 1; Cells; 5 uL; white, solid bottom 1536-well Greiner assay plate.
# 2; Compounds; 23 nL; Kalypsis pin tool (Wako USA) equipped with a 1536-well pin head to transfer to the assay plates.
# 3; Incubation; 48 hours; 37C incubation.
# 4; Reagent;5uL; CellTiter Glo (Promega).
# 5; Detector; 425V; Luminescence; Viewlux PerkinElmer.
# NOTES (numbers refer to Sequence numbers above)
# 1. The cell-based screening methods employed in this study were like those previously published. Briefly, the corresponding myeloma cell lines were screened in 1,536-well plates with 500 cells, 5-uL per well for inhibition of cell viability (assessed by measuring ATP levels with CellTiterGlo).
# 2. NCATS MIPE 4.0 library of approved and investigational drugs were added using the Kalypsis pin tool. Wells treated with DMSO only for 100% viability and media only wells for 0% viability were used as controls.
# 3. The assay plates were covered and incubated for 48 hours in a 37C, 5% CO2 incubator with controlled humidity.
# 4. After 48 hours, CellTilter-GloTM luminescent substrate mix (Promega) reagent was added to the assay plate and plates we incubated for 5 min at room temperature.
# 5. Signal was measured as median relative luminescence units on a ViewLux (PerkinElmer) multiplate reader.
# [1] Heske CM, Davis MI, Baumgart JT, Wilson K, Gormally MV, Chen L, Zhang X, Ceribelli M, Duveau DY, Guha R, Ferrer M, Arnaldez FI, Ji J, Tran HL, Zhang Y, Mendoza A, Helman LJ, Thomas CJ. Matrix Screen Identifies Synergistic Combination of PARP Inhibitors and Nicotinamide Phosphoribosyltransferase (NAMPT) Inhibitors in Ewing Sarcoma. Clin Cancer Res. 2017 Dec 1;23(23):7301-7311. doi: 10.1158/1078-0432.CCR-17-1121. Epub 2017 Sep 12. PMID: 28899971; PMCID: PMC6636827.
# Potency means the concentration at half of the fitted maximal effect.
Compound,"viability, percent of control",Potency
CCC1(c2ccc(N)cc2)CCC(=O)NC1=O (configuration not stated),104% (inactive),–
C[C@]12CC[C@@H]3c4ccc(OC(=O)N(CCCl)CCCl)cc4CC[C@H]3[C@@H]1CC[C@@H]2OP(=O)(O)O,121% (inactive),–
CN1C(=O)CCS(=O)(=O)C1c1ccc(Cl)cc1 (configuration not stated),98.2% (inactive),–
O=C(O)CCCc1ccc(N(CCCl)CCCl)cc1,94.8% (inactive),–
CC(C)c1cccc(C(C)C)c1O,131% (inactive),–
COc1cc(OC)c(OC)cc1C=O,116% (inactive),–
CC(NC(C)(C)C)C(=O)c1cccc(Cl)c1 (configuration not stated),117% (inactive),–
C[C@](O)(CS(=O)(=O)c1ccc(F)cc1)C(=O)Nc1ccc(C#N)c(C(F)(F)F)c1,–,2350 nM (active)
C[C@]12CCC(=O)C=C1CC[C@@H]1[C@H]3CC[C@](C)(O)[C@@]3(C)CC[C@@H]12,107% [at 92.2 µM] (inactive),–
CC(C)C[C@H](CN)CC(=O)O,118% (inactive),–
C[C@]12CC[C@H]3[C@@H](CC[C@@]45O[C@H]4C(O)=C(C#N)C[C@]35C)[C@H]1CC[C@H]2O,125% (inactive),–
CN1C(=O)COc2c(C(=O)NC3CN4CCC3CC4)cc(Cl)cc21 (configuration not stated),126% (inactive),–
